Potency and affinity values are given separately. Activity calls are given as the source filed them. A call without a number means that no potency is given here. The rule behind the calls is not given here.

The experiment is described as follows: VEEV CPE inhibition, infected Vero cells, confirmatory, 66.6 µM top concentration (AID 2409). As to conditions: series mostly up to 66.6 µM.
In the case of `O=C(CSc1nc2ccccc2c(=O)n1-c1ccc(F)cc1)Nc1ccc2c(c1)OCCO2`, the result was inactive.

Take `OC1c2cc(Br)ccc2N=C2CCCCN21` (stereo not drawn): the call was inactive.

For the compound `O=c1c2cc(I)ccc2nc2n1CCC2`, the outcome was inactive.

With `Cc1ccc2nc3n(c(=O)c2c1)CCC3`, the compound was classed as inactive.

In the case of `OC1c2c(F)cccc2N=C2CCCCN21` (stereo not drawn), the compound was classed as inactive.

For the compound `COc1cccc(-n2c(SCC(=O)Nc3ccc4c(c3)CCC4)nc3ccccc3c2=O)c1`, the compound was classed as inactive.

With `O=c1c2cccc(Cl)c2nc2n1CCC2`, the outcome was inactive.

In the case of `CC1CC(C)CN(C(=O)CSc2nc3ccccc3c(=O)n2-c2ccc(F)cc2)C1` (stereo not drawn), the result was inactive.

For the compound `O=C(CSc1nc2ccccc2c(=O)n1-c1ccc(Cl)c(Cl)c1)Nc1ccc2c(c1)CCC2`, the compound was classed as inactive.

For `CC(=O)Nc1ccc2nc3n(c(=O)c2c1)CCC3`, the compound was classed as inactive.

Regarding `O=C(CSc1nc2ccccc2c(=O)n1-c1ccc(F)cc1F)Nc1ccc(N2CCOCC2)cc1`, the call was inactive.

Take `COc1ccc(-c2csc(N(Cc3ccccc3)C(=O)c3ccccc3Cl)n2)cc1`: the compound was called inactive.

For the compound `O=[N+]([O-])c1ccc2c(c1)C(O)N1CCCC1=N2` (stereo not drawn), the call was inactive.

For the compound `O=C(CSc1nc2ccccc2c(=O)n1-c1ccccc1F)Nc1ccc2c(c1)CCC2`, the compound was called inactive.

As for `COc1ccc(-c2csc(N(C)C(=O)c3ccccc3Cl)n2)cc1`, the outcome was inactive.

`O=C(CSc1nc2ccccc2c(=O)n1-c1ccc(F)cc1)Nc1cccc2ccccc12`: the result was inactive.

As to `Cc1cc(OC(=O)c2c(F)cccc2F)n(Cc2ccccc2)n1`, the compound was classed as inactive.

`O=c1c2cc([N+](=O)[O-])ccc2nc2n1CCC2`: the compound was classed as inactive.

For `Nc1ccc2nc3n(c(=O)c2c1)CCC3`, the compound was classed as inactive.

`O=C(CSc1nc2ccccc2c(=O)n1-c1ccc(F)cc1F)Nc1ccc2c(c1)CCC2`: the compound was called inactive.

`O=C(CSc1nc2cccc(I)c2c(=O)n1-c1ccccc1)Nc1ccc2c(c1)CCC2`: the compound was classed as inactive.

In the case of `O=C(CSc1nc2ccccc2c(=O)n1-c1ccc(F)cc1)Nc1ccc2c(c1)CCC2`, the call was inactive.

`Cc1cccc2nc3n(c(=O)c12)CCC3`: the call was inactive.

As for `O=C(CSc1nc2ccccc2c(=O)n1-c1ccc(F)c(Cl)c1)Nc1ccc2c(c1)CCC2`, the compound was classed as inactive.

Regarding `O=C(CSc1nc2ccccc2c(=O)n1-c1ccccc1)Nc1ccc2c(c1)CCC2`, the compound was classed as inactive.

As to `O=c1c2cc(Br)ccc2nc2n1CC/C2=C/c1ccccc1`, the compound was classed as inactive.

Regarding `Cc1cccc2c(=O)n3c(nc12)CCC3`, the outcome was inactive.

On to `OC1c2c(F)cccc2N=C2CCCCCN21` (stereo not drawn), for which the compound was called inactive.

`O=c1c2cc(Cl)cc(Cl)c2nc2n1CCC2`: the outcome was inactive.

In the case of `CCCN(C(=O)c1ccccc1Cl)c1nc(-c2ccc(OC)cc2)cs1`, the call was inactive.

For the compound `OC1c2c(F)cccc2N=C2CCCN21` (stereo not drawn), the compound was called inactive.

For `OC1c2cc(Br)ccc2N=C2CCCCCN21` (stereo not drawn), the result was inactive.

In the case of `O=C(CSc1nc2ccc(F)cc2c(=O)n1-c1ccccc1)Nc1ccc2c(c1)CCC2`, the call was inactive.

For `O=C(CSc1nc2cccc(F)c2c(=O)n1-c1ccccc1)Nc1ccc2c(c1)CCC2`, the outcome was inactive.

For the compound `O=c1c2c(F)cccc2nc2n1CCC2`, the compound was classed as inactive.

For the compound `COc1ccccc1NC(=O)CSc1nc2ccccc2c(=O)n1-c1ccc(F)cc1`, the outcome was inactive.

Turning to `OC1c2cc(I)ccc2N=C2CCCN21` (stereo not drawn), the call was inactive.

With `CC1(O)c2cc(Br)ccc2N=C2CCCN21` (stereo not drawn), the compound was called inactive.

The values are drawn from PubChem BioAssay AID2409 (Southern Research Specialized Biocontainment Screening …, 2010).
